Measurements reported in PubChem BioAssay (NCI).
This is part of a sample that, as a whole, favours compounds with a hit. Of some 83,000 tested, about 20% had one in any assay.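 Testing used 96-well plates and a 48-hour single-concentration exposure. Example: -40 means 40% of the starting cells died.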 A number with no mark means an inactive call. Active and inactive are the calls of the source.

Tested on: HOP-92 NSCLC
Test: NCI-60 one-dose screen, 48 h (100 = growth as untreated, 0 = no growth, -100 = all killed)
Conditions: 10 µM unless noted
Procedure: Growth inhibition of the HOP-92 human Non-Small Cell Lung tumor cell line is measured as a screen for anti-cancer activity. Cells are grown in 96 well plates and exposed to the test compound for 48 hours. Compounds are tested at a single concentration, which is 10^-5 M for most compounds. The reported endpoint is percent growth (GI% or GIPRCNT), where numbers from 0 - 100% represent growth inhibition, and numbers from -100% - 0 represent cell death. For example, a value of 40 represents 60% growth inhibition. A value of 0 means no net growth occurred over the course of the experiment. A value of -40 indicates 40% of cells at the beginning of the experiment died by the end of the experiment. A value of -100 means all cells are dead at the end of the experiment.
NCI-60 Human Tumor Cell Lines Screen was performed using the standard one-dose NCI protocol, which is described in more detail at https://dtp.cancer.gov/discovery_development/nci-60/default.htm.
Compounds with GIPRCNT values below 10 were considered active. Activity score was based on GIPRCNT using the following formula: […]
Score is 0 for GIPRCNT values of 100 or above, 50 for GIPRCNT values of 0, and 100 for GIPRCNT values of -100.

Row | SMILES | growth
1 | O=C1/C(=C/c2ccccc2)CN(C(=O)CCN2CCC(=NO)CC2)C/C1=C\c1ccccc1 | 77.6%
2 | CCCCN(CCCC)C(=N)c1ccnc2ccccc12 | 96.4%
3 | COc1c2occc2c(OC)c2c(=O)c(-c3cc(-c4ccc(F)cc4)c(C#N)c(N)n3)c(C)oc12 | 30.6%
4 | CC1=C(C#N)C(=O)NC(C)C1 (stereo not given) | 83.1%
5 | Cc1ccc(S(=O)(=O)NC(=O)n2cc(-c3ccncc3)c(-c3ccc(Cl)c(O)c3)n2)cc1 | 99%
6 | O=C(O)COc1ccc(-c2cssc2=S)cc1 | 111%
7 | COc1ccc(-c2nc(SCCC(C)C)nc(Nc3ccc(F)c(Cl)c3)c2C#N)cc1 | 101%
8 | C/C=C(\C)C(C(=O)NC1CCCCC1)N(C(=O)C1CCc2cc(F)ccc2O1)c1ccc(Cl)cc1 (stereo not given) | 108%
9 | N/C(=N\C(N)=N\c1nc2ccccc2s1)c1cccc(Br)c1 | 96.7%
10 | COc1ccc(NC(=O)c2c(Nc3ccc(OC)cc3OC)n[nH]c2N)c(OC)c1 | 74.1%
11 | Cc1ccc(Cc2c(C=O)nc(N)[nH]c2=O)c2ccccc12 | 91.9%
12 | C/C(=N/NC(=S)Nc1ccccc1)c1nc2ccc(Cl)cc2[nH]1 | -68.8% (active)
13 | CC[N+](CC)=c1cc2oc3cc(N(C)C)ccc3nc-2cc1C | 63.9%
14 | C=C1C(=O)O[C@H]2[C@H]1CC/C(Cn1cc(CNC(=O)Cc3cn(C(=O)c4ccc(Cl)cc4)c4ccc(OC)cc34)nn1)=C\CC[C@@]1(C)O[C@@H]21 | -65.8% (active)
15 | Cc1nn(-c2ccc(Cl)cc2)c2ncnc(N/N=C/c3cccc([N+](=O)[O-])c3)c12 | 20.4%
16 | COc1ccc(Nc2nn3c(C)cc(C)nc3c2C(=O)Nc2ccc(C)cc2)c(OC)c1 | 87.1%
17 | CCCCCCCC/C=C/CCCCCCCC1=NC(C)(C)CN1C(C)(C)CO | 20.3%
18 | Cc1nc2cncc(C#Cc3cncc(C(=O)Nc4ccc(CN5CCN(C)CC5)c(C(F)(F)F)c4)c3)c2nc1C | -40.5% (active)
19 | Brc1cccc(-c2cc(-c3ccc4c(c3)OCCCO4)[nH]n2)c1 | 56.8% [25 µM]
20 | CC(C)(C)OC(=O)NC(CSCc1ccccc1)C(=O)ON1C(=O)CCC1=O (stereo not given) | 92.4%

Row | SMILES | growth
21 | COc1cc(/C=C/C(=O)c2cccc(-n3cc(-c4cc(OC)c(OC)c(OC)c4)[nH]c3=O)c2)cc(OC)c1OC | -12.2% (active)
22 | CCN1CCN(c2nc(NNC(=O)c3ccccc3)nc(N3CCN(C(c4ccccc4)c4ccccc4)CC3)n2)CC1 | 59.3%
23 | COc1ccc(N2CCN(Cc3cc(C(=O)/C=C/c4c[nH]c5ccccc45)ccc3O)CC2)cc1 | 89.9%
24 | Clc1ccc2c(NC3CCC(NC4CCCCC4)CC3)ccnc2c1 (stereo not given) | 51.5%
25 | COc1ccc(-c2ccc(-c3ccc(-c4ccc(C(=N)N)cc4)s3)s2)cc1OC | 33.1%
26 | CC(C)(C)c1[nH]nc2c1C(c1cc3ccccc3[nH]c1=O)Nc1cc(C(=O)Nc3ccc(Cl)cc3)ccc1N2 (stereo not given) | 86.1%
27 | COc1ccc(-c2ccc(C)n2-c2ccc(-c3nc4cc(Cl)ccc4s3)cc2)cc1 | 133%
28 | N=C(N)c1ccc(-c2cc(Cl)cc(Cl)c2)cn1 | 59.3%
29 | Fc1ccccc1-c1nc(-c2nc3cc(Cl)c(Cl)cc3[nH]2)c2ccccn12 | 49.6%
30 | COc1ccc(-c2[nH]nc(N)c2-c2cc(OC)c3c(c2)OCO3)cc1 | 69.7%
31 | CCOc1cc2c(Cl)ncnc2c(OCC)c1OCC | 86.9%
32 | COc1ccc(Cn2cc3c(c2-c2cc(OC)c(OC)c(OC)c2)CCc2cnoc2-3)cc1 | 77.1%
33 | C=C1CCC2C3(C)COC(c4ccccc4)OC3CCC2(C)C1/C=C/C1=CCOC1=O (stereo not given) | 68.4%
34 | N=C(N)c1ccc(-c2ccc(-c3ccc(-c4cccs4)s3)s2)cc1 | 54.6%
35 | Nc1cccc(-c2nc3sccn3c2-c2ccnc(NCCCNS(=O)(=O)c3cccc4ccccc34)n2)c1 | 92.4%
36 | CCCCCCCCCCCCNC(=O)[C@H]1CSC(c2ccsc2)N1 (stereo not given in full) | -10% (active)
37 | NC(N)=Nc1nc2ccccc2o1 | -9.02% (active)
38 | O=c1[nH]c2ccc(Br)cc2c2c1C(c1ccc(Cl)cc1)c1c(ncn3nc(-c4ccco4)nc13)O2 (stereo not given) | 37.7%
39 | CC(C)(C)n1cc(-c2ccnc(NCCCNS(=O)(=O)c3ccc(C(F)(F)F)cc3)c2)c(-c2cccc(O)c2)n1 | 22.7%
40 | CCCCCCCCN(CCCCCCCC)CCCCCCNc1cc(OC)cc2cccnc12 | 62.6%
